Measured values published in ChEMBL document CHEMBL1961873, “Compounds: GSK PKIS; Assays: Nanosyn kinase panel” (2012).

Experiments:
[1] = target: High affinity nerve growth factor receptor (Homo sapiens) (UniProt P04629); settings: at 1 µM;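 also: each value is the mean percent inhibition of TRKA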
[2] = target: BDNF/NT-3 growth factors receptor (Homo sapiens) (UniProt Q16620); settings: at 0.1 µM
[3] = target: BDNF/NT-3 growth factors receptor (Homo sapiens) (UniProt Q16620); settings: at 1 µM
[4] = target: NT-3 growth factor receptor (Homo sapiens) (UniProt Q16288); settings: at 0.1 µM
[5] = target: NT-3 growth factor receptor (Homo sapiens) (UniProt Q16288); settings: at 1 µM
[6] = target: T1, Tyrosine-protein kinase TXK (Homo sapiens) (UniProt P42681); settings: at 0.1 µM
T1 sequence (whole entry): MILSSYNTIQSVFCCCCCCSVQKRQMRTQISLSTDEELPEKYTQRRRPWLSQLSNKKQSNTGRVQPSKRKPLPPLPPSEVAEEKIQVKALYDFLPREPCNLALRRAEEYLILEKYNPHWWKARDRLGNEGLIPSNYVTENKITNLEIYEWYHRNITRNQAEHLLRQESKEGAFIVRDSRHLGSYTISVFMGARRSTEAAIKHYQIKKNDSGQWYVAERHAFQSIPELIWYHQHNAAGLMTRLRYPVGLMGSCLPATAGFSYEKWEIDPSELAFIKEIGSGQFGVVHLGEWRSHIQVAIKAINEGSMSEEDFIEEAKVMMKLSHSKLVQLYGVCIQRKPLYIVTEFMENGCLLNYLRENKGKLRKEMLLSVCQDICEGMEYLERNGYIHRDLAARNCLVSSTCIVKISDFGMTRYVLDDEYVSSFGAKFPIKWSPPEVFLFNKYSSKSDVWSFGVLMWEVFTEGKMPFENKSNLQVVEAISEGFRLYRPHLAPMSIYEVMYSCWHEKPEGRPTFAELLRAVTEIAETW

[7] = target: T1, Tyrosine-protein kinase TXK (Homo sapiens); settings: at 1 µM
[8] = target: Non-receptor tyrosine-protein kinase TYK2 (Homo sapiens) (UniProt P29597); settings: at 0.1 µM;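 also: each value is a mean of the inhibition readings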
[9] = target: T2, Dual specificity protein kinase TTK (Homo sapiens) (UniProt P33981); settings: at 1 µM;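 also: reported figures are mean TTK inhibition at 1 µM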
T2 sequence (whole entry): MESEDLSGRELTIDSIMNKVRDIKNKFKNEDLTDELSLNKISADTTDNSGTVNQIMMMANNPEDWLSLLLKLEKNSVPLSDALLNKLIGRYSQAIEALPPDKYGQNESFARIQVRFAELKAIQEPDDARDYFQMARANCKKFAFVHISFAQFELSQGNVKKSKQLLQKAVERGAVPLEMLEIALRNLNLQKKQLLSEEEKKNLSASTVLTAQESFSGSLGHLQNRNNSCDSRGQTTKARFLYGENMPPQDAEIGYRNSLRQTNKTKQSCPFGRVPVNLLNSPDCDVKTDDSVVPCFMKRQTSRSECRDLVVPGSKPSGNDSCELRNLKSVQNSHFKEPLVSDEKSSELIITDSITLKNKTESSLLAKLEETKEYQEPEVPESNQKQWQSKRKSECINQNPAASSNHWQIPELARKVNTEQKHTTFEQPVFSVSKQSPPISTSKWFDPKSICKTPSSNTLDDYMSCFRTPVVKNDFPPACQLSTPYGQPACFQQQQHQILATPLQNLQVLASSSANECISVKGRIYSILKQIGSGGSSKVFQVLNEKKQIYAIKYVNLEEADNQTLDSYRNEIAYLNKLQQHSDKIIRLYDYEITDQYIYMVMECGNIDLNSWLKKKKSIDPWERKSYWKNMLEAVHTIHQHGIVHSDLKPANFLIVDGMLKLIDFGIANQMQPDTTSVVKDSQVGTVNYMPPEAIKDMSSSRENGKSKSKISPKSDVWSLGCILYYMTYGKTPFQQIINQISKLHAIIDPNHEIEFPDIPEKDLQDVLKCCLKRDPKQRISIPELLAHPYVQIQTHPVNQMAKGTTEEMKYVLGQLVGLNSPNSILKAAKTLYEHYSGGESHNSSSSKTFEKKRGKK

[10] = target: T3, Aurora kinase A (Homo sapiens) (UniProt O14965); settings: at 0.1 µM
T3 sequence (whole entry): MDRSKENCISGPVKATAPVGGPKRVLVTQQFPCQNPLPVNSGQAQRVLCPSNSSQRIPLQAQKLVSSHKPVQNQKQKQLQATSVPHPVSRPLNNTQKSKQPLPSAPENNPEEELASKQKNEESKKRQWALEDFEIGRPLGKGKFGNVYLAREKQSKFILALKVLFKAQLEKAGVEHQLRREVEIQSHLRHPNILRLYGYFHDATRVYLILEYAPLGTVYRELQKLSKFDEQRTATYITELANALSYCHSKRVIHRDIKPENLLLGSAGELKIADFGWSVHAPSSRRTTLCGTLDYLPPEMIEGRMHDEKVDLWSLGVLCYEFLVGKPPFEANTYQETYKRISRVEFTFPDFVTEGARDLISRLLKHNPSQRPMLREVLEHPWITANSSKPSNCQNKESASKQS

[11] = target: T3, Aurora kinase A (Homo sapiens); settings: at 1 µM
[12] = target: Aurora kinase B (Homo sapiens) (UniProt Q96GD4); settings: at 0.1 µM
[13] = target: Aurora kinase B (Homo sapiens) (UniProt Q96GD4); settings: at 1 µM
[14] = target: T4, Aurora kinase C (Homo sapiens) (UniProt Q9UQB9); settings: at 0.1 µM
T4 sequence (whole entry): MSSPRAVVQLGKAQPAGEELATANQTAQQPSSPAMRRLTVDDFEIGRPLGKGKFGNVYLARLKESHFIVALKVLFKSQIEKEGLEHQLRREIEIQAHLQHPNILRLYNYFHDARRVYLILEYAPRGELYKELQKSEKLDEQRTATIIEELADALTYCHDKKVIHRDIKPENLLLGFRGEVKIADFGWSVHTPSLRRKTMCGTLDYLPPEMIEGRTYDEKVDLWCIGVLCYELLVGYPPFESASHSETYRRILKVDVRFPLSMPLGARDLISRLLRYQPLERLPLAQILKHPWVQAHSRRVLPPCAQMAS

[15] = target: T4, Aurora kinase C (Homo sapiens); settings: at 1 µM
[16] = target: Serine/threonine-protein kinase 10 (Homo sapiens) (UniProt O94804); settings: at 0.1 µM
[17] = target: Serine/threonine-protein kinase 10 (Homo sapiens) (UniProt O94804); settings: at 1 µM
[18] = target: T5, Mitogen-activated protein kinase kinase kinase kinase 2 (Homo sapiens) (UniProt Q12851); settings: at 0.1 µM
T5 sequence (whole entry): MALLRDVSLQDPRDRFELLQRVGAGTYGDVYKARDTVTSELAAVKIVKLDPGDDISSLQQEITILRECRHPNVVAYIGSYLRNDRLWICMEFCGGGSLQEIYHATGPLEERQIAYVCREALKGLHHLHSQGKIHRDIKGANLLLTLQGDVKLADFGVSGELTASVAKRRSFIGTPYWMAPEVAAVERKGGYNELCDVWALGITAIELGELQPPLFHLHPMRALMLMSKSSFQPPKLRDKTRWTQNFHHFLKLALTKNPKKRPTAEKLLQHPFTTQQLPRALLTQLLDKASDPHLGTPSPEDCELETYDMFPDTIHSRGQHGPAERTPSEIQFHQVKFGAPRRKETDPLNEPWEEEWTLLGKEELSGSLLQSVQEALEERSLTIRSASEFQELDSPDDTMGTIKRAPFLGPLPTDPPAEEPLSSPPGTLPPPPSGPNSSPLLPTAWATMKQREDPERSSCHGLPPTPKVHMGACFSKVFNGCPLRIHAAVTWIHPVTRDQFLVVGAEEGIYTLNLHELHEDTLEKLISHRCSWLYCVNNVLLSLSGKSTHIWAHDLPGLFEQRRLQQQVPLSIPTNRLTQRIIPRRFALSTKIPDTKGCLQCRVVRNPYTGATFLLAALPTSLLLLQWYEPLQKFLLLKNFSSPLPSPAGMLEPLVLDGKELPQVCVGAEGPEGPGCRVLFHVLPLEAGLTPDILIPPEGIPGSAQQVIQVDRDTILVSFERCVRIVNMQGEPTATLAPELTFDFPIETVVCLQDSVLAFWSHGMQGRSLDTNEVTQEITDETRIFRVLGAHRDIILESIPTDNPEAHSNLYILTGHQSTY

[19] = target: T5, Mitogen-activated protein kinase kinase kinase kinase 2 (Homo sapiens); settings: at 1 µM
[20] = target: Mitogen-activated protein kinase kinase kinase kinase 4 (Homo sapiens) (UniProt O95819); settings: at 0.1 µM
Chain of Mitogen-activated protein kinase kinase kinase kinase 4 (Homo sapiens) (O95819 2-1239 limits assumed): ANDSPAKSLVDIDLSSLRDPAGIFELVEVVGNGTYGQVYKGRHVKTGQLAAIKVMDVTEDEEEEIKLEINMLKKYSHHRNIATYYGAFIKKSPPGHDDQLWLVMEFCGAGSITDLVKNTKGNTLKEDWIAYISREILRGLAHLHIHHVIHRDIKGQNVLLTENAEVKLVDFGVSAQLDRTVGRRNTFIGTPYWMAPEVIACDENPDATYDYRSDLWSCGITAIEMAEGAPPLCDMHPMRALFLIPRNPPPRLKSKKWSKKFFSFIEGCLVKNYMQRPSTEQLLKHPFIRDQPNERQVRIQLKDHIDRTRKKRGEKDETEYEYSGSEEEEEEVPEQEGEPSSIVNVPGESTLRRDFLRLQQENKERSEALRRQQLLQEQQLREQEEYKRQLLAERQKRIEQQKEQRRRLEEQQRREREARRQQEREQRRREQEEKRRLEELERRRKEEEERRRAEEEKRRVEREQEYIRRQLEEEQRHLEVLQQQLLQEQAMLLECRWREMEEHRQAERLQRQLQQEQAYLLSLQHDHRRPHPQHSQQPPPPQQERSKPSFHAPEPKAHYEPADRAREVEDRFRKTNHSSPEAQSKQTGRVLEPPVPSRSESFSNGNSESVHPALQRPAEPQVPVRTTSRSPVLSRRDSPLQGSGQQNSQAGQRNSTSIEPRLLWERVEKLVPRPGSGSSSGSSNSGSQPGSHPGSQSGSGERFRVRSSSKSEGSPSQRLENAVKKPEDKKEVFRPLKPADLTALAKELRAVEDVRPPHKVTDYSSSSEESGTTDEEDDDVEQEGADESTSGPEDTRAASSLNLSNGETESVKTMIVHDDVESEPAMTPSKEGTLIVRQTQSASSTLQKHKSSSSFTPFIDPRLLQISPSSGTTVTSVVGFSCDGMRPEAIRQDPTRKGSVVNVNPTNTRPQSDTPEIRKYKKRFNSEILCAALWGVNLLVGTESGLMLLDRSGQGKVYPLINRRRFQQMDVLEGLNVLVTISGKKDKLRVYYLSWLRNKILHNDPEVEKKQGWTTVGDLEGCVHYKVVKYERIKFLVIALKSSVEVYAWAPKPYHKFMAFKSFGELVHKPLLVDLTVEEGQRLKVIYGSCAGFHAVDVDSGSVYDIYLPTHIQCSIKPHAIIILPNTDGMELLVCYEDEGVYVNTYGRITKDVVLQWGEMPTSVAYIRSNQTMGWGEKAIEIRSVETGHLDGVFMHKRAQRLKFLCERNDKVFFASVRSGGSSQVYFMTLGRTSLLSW

Chain of NT-3 growth factor receptor (Homo sapiens) (Q16288 32-839 limits assumed): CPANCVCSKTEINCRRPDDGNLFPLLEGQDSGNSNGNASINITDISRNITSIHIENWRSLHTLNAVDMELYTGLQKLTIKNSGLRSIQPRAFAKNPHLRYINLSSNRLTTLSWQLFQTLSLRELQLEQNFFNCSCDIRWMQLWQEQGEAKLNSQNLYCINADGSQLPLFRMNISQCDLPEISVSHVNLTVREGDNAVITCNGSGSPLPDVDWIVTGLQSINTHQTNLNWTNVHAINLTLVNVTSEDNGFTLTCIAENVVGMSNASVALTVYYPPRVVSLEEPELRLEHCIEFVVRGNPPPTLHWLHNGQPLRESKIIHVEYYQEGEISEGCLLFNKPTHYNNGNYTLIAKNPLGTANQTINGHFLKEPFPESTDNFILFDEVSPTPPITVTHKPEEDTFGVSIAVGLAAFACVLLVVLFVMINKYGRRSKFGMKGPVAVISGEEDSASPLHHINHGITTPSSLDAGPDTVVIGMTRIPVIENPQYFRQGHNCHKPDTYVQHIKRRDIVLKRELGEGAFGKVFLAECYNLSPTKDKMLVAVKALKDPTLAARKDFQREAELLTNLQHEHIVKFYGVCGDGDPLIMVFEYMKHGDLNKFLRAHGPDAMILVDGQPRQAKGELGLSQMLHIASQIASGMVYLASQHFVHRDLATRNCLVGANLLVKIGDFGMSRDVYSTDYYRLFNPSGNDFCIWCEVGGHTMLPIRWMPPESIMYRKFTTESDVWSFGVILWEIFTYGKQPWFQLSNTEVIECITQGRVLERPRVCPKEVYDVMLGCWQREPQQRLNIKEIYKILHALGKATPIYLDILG
Chain of Aurora kinase B (Homo sapiens) (Q96GD4 whole entry): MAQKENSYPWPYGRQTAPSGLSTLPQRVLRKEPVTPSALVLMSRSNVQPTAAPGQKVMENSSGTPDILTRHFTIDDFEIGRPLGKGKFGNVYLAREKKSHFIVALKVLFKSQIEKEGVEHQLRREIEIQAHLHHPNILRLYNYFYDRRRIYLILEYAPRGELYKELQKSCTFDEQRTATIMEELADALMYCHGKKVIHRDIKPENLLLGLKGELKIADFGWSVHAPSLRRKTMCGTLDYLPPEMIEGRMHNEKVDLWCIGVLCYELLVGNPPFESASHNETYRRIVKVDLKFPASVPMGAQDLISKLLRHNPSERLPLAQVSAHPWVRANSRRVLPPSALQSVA
Chain of BDNF/NT-3 growth factors receptor (Homo sapiens) (Q16620 32-822 limits assumed): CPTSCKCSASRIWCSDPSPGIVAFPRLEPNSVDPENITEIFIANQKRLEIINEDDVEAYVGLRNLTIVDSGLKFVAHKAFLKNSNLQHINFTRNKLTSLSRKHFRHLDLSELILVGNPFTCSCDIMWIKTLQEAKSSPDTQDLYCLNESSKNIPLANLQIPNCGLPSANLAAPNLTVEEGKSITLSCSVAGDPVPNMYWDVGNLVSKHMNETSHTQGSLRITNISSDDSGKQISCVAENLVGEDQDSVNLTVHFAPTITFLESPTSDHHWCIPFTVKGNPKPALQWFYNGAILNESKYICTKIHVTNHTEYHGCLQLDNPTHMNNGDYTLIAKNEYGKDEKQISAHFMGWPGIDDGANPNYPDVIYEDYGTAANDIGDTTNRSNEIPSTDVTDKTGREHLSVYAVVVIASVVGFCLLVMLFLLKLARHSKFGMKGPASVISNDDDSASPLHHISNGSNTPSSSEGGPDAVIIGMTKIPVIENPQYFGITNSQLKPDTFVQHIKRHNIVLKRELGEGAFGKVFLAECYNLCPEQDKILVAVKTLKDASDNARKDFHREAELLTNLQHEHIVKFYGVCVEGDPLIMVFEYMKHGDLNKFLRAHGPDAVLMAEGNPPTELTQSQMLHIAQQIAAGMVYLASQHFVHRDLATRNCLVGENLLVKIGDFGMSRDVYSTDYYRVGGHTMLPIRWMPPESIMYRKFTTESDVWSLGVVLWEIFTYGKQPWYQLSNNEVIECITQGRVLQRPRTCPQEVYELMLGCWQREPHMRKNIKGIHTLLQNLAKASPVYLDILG
Chain of Non-receptor tyrosine-protein kinase TYK2 (Homo sapiens) (P29597 whole entry): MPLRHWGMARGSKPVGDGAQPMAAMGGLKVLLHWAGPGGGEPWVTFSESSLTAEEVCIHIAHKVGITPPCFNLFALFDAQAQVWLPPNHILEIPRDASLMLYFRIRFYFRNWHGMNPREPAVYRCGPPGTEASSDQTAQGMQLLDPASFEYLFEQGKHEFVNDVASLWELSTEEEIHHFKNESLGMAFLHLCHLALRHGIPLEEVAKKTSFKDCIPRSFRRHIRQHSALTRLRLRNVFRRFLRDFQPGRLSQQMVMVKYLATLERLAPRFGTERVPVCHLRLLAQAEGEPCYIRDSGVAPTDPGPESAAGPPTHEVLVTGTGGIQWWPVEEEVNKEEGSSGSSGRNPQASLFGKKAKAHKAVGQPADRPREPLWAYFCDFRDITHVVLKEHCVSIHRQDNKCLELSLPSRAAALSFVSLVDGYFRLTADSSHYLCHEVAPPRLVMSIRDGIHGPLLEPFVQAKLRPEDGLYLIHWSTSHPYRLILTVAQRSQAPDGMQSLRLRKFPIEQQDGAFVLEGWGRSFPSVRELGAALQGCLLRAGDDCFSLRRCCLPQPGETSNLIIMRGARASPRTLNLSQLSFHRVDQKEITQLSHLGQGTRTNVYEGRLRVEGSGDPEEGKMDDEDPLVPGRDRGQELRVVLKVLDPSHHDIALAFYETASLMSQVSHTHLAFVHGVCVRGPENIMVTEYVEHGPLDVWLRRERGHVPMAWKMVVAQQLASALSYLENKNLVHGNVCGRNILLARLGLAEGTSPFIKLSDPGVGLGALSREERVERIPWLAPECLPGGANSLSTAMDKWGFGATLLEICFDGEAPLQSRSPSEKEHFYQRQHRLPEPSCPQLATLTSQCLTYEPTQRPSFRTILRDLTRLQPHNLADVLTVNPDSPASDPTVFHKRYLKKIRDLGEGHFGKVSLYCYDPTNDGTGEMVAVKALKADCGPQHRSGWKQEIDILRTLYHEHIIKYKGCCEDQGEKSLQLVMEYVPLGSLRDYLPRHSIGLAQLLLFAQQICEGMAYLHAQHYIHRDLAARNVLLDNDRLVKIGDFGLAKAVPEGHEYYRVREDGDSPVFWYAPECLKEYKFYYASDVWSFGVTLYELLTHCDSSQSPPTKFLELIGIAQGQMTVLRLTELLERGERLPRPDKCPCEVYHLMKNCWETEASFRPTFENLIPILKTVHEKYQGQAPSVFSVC

Structure (SMILES) | inhibition [1] | inhibition [2] | inhibition [3] | inhibition [4] | inhibition [5] | inhibition [6] | inhibition [7] | inhibition [8] | inhibition [9] | inhibition [10] | inhibition [11] | inhibition [12] | inhibition [13] | inhibition [14] | inhibition [15] | inhibition [16] | inhibition [17] | inhibition [18] | inhibition [19] | inhibition [20]
COc1ccc(-c2oc3ncnc(N)c3c2-c2ccc(NC(=O)Nc3cc(C(F)(F)F)ccc3F)cc2)cc1 | 98.4% | 88.4% | 101% | 87.2% | 98.5% | 3.68% | 8.48% | -5.26% | 14.6% | 1.73% | 49.5% | 8.53% | 46.2% | 3.56% | 76.2% | 49.5% | 91.3% | 8.42% | 47.2% | 5.29%
NS(=O)(=O)c1ccc(N/N=C2\C(=O)Nc3ccc4ncccc4c32)cc1 | 50.4% | 21.5% | 72% | 26.7% | 78.5% | 5.15% | 26.9% | 7.29% | 67.6% | 27.3% | 91.8% | 20% | 67.9% | 15.8% | 91.9% | 4.44% | 13.1% | 11.7% | 49.8% | 44.4%
COc1cc(Nc2nccc(Nc3ccc4c(C)n[nH]c4c3)n2)cc(OC)c1OC | 64.1% | 4.63% | 41% | -0.03% | 17.3% | 23.9% | 61.9% | -1.55% | 8.41% | 10.2% | 66.5% | 5.08% | 24.2% | 7.34% | 79.7% | 26.1% | 77.6% | 3.12% | 7.42% | 2.17%
NS(=O)(=O)c1ccc(Nc2ncc(-c3ccccc3)o2)cc1 | 8.51% | 5.29% | 15.4% | 3.31% | 16.7% | 4.63% | 5.69% | -1.15% | 13.2% | 8.3% | 67.2% | 5.18% | 24.7% | 6.57% | 54.5% | 5.53% | 11.7% | 1.1% | 8.73% | 12.4%
COc1ccc(-c2cc(-c3c[nH]nc3-c3ccccn3)ccn2)cc1 | 3.12% | 3.7% | 3.9% | 3.2% | 5.62% | 1.77% | 3.18% | -6.95% | 10.5% | 3.7% | 5.58% | 4.41% | 5.71% | 2.12% | -1.66% | 5.75% | 8.57% | 1.74% | 2.15% | 35.5%
CCn1c(-c2nonc2N)nc2cnc(Oc3cccc(NC(=O)c4ccc(N(C)C)cc4)c3)cc21 | -1.16% | 0.09% | 0.73% | -0.04% | 1.6% | 1.57% | 3.29% | -5.17% | 2.67% | 6.99% | 79.2% | 3.58% | 18.1% | 1.17% | 43.7% | 2.62% | 5.59% | -0.28% | 3.56% | 3.32%
Nc1ncc(-c2cccc(S(N)(=O)=O)c2)c2scc(-c3ccc(F)c(Cl)c3)c12 | 2.2% | 2.61% | 3.28% | 1.75% | 1.1% | 82% | 91.6% | -1.25% | 14.3% | 3.16% | 5.8% | 2.25% | 14.7% | 4.24% | 24.6% | 8.9% | 24.7% | 6.47% | 31.4% | 78.5%
Cc1ccc(O)cc1Nc1ccnc2cc(-c3ccccn3)ccc12 | 4.34% | 1.78% | 2.4% | 3.76% | 4.64% | 42% | 82.3% | -4.79% | 7.97% | 2.82% | 17.7% | 9.57% | 43.9% | 6.76% | 60.6% | 11.1% | 47.6% | 3.74% | 26.4% | 26.7%
Fc1cccc(COc2ccc(Nc3ncnc4sc(-c5ccco5)cc34)cc2Cl)c1 | 0.66% | 3.36% | 3.82% | 3.74% | 3.88% | -1.45% | 3.65% | -2.62% | 6.39% | 2.5% | 3.83% | 3.38% | 6.89% | 5.96% | 7.59% | 9.25% | 15% | 1.99% | 3.87% | 3.43%
N#Cc1c(NC(=O)c2ccc(F)cc2)sc2c1CCCC2 | -0.28% | 0.21% | 0.82% | 0.15% | 1.15% | 1.7% | 2.45% | -3.45% | 2.26% | 1.91% | 0.18% | 2.3% | 1.27% | 0.83% | -4.93% | 3.11% | 6.81% | 0.12% | 1.05% | 1.93%
